Results taken from PubChem BioAssay (EPA / NIEHS).
Where “and” joins values, the source holds several entries; their conditions need not be identical. Equal entries are not always repeated. Results filed as inconclusive are left out. A structure can be active in one record and inactive in another. Calls of active or inactive are those of the source. Rule for the calls: active = hit-call score of the fitted dose curve at least 0.9, where 1 is the maximum; inconclusive = response in the unintended direction; inactive = score below 0.9.

The compounds below were run against Cellular tumor antigen p53 (Homo sapiens) (UniProt P04637) (assay: TOX21_p53_BLA_p2_ratio: Tox21 HCT-116 p53 Agonism Beta-lactamase Assay, Ratio, Phase 2 (AID 2283592)).
Sequence of Cellular tumor antigen p53 (Homo sapiens) (P04637 whole entry, looked up, the tested form may be a part): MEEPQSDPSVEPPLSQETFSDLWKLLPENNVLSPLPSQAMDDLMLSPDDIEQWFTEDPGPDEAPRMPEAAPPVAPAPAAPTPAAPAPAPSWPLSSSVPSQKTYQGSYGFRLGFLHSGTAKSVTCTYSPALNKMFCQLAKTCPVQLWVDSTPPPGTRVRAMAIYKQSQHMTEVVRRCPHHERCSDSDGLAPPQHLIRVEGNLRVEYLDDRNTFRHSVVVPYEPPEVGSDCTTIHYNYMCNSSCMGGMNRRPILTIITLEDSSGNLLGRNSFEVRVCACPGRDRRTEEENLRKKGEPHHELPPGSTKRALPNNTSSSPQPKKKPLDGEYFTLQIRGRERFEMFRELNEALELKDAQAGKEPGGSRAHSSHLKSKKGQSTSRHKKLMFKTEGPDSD
Source text: TOX21_p53_BLA_p2 is a cell-based, single-readout assay that uses HCT116, a human intestinal cell line, […] in a 1536-well plate.TOX21_p53_BLA_p2_ratio is an assay readout measuring reporter gene via receptor activity and designed using inducible reporter (beta lactamase induction) detected with GAL4 b-lactamase reporter gene. The signal is derived from the ratio of cleaved (ch2) to uncleaved (ch1) reporter gene substrate used as the measure of target activity.Data from the assay component TOX21_p53_BLA_p2_ratio was analyzed into 1 assay endpoint. This assay endpoint, TOX21_p53_BLA_p2_ratio, was analyzed in the positive analysis fitting direction relative to DMSO as the negative control and baseline of activity. Using a type of inducible reporter, gain-of-signal activity can be used to understand changes in the reporter gene as they relate to the gene TP53. Furthermore, this assay endpoint can be referred to as a primary readout, because this assay has produced multiple assay endpoints and this ratio serves a reporter gene function to understand target activity. To generalize the intended target to other relatable targets, this assay endpoint is annotated to the DNA binding intended target family, where the subfamily is tumor suppressor.
Thawing Method: Place 14 mL of pre-warmed thaw medium into a 15 mL of conical tub. Remove the vial of cells to be thawed from liquid nitrogen and thaw rapidly by placing at 37C in a water bath with gentle agitation for 1-2 minutes. Decontaminate the vial by wiping with 70% ethanol before opening in a biological safety cabinet. Transfer the vial contents drop-wise into 14 mL of thaw medium in a sterile 15-mL conical tub. Centrifuge cells at 900 rpm for 4 minutes and resuspend in thaw medium. Transfer contents to the T75 tissue culture flask containing Thaw Medium and place flask in a humidified 37C/5% CO2 incubator. Switch to growth medium at first passage.Propagation Method: Aspirate medium, rinse once in DPBS, add 0.25% Trypsin/EDTA and swirl to coat the cell evenly. Add an equal volume of Growth Medium to inactivate Trypsin after 2-3 minutes incubation at 37C. Centrifuge cells at 900 rpm for 4 minutes and resuspend in growth medium. Cell should be passage or fed at least twice a week.Assay Protocol: Harvest cells from culture in growth medium and resuspend in assay medium. 2.2 Dispense 4000 cells/5 uL/well into 1536-well black/clear bottom plates using a Multidrop dispenser. After the cells were incubated at 37C for 5 hours, 23 nL of compounds dissolved in DMSO were transferred to the assay plate by a PinTool resulting in a 217-fold dilution. Incubate the plates for 16 hours at 37C, 5% CO2. Add 1 uL of 6X LiveBLAzer FRET B/G (CCF4-AM) Substrate Mixture to each well using a BioRAPTR dispenser and incubate the plates at room temperature for 2 hours. Measure fluorescence intensity at 460 and 530 nm emission and 405 nm excitation by an Envision detector. Data is expressed as the ratio of 460nm/530nm emissions. Add 4 uL of Cell-titer Glo to each well using BioRAPTR and incubate the plates at room temperature for 2 hours. Measure fluorescence intensity by a VewLux plate reader.
For `CSCCC=O`, the outcome was “inactive”.
`CC[N+](C)(CC)CC` was tested, and the outcome was “inactive”.
For `CCCCC(CC)COC(=O)c1ccc(O)cc1` (stereo not given), the AC50 was 76.7 µM (active) and 74.7 µM (active).
For `O=[N+]([O-])c1cccc(Cl)c1`, the outcome was “inactive”.
With `CCO/C=C1\N=C(c2ccccc2)OC1=O` the outcome was “inactive”.
With `CCCCCCCCCCCC(=O)OC[C@@H](O)[C@H]1OC[C@H](O)[C@H]1O` the outcome was “inactive”.
With `CC(=O)CC(=O)Nc1ccc(C)cc1C` the outcome was “inactive”.
`Oc1c(Cl)cc(Cl)c(Cl)c1Cc1c(O)c(Cl)cc(Cl)c1Cl` was tested, and the AC50 was 10.3 µM (active) and 583 nM (active) and 984 nM (active).
For `CC1(C)O[C@@H]2[C@@H](CO[C@@]3(COS(N)(=O)=O)OC(C)(C)O[C@@H]23)O1`, the outcome was “inactive”.
For `C/C=C(\C)C(=O)OCCc1ccccc1`, the outcome was “inactive”.
In the case of `CC(=O)Nc1ccc(C(=O)CCl)cc1`, the AC50 is reported as 76.7 µM (active) and the outcome is reported as “inactive”.
For `OCC(O)c1ccccc1` (stereo not given), the outcome was “inactive”.
For `CN1C(=O)c2ccccc2C1=O`, the outcome was “inactive”.
`C=CCCC(=O)/C=C/C1C(C)=CCCC1(C)C` (stereo not given) was tested, and the outcome was “inactive”.
For `CC(=O)c1c(C)c([N+](=O)[O-])c(C(C)(C)C)c([N+](=O)[O-])c1C`, the outcome was “inactive”.
In the case of `Cc1cc(S(=O)(=O)O)ccc1N=Nc1c(O)ccc2ccccc12`, the outcome is reported as “inactive”.
With `CCCCSCCCC` the outcome was “inactive”.
For `CCCCC(CC)C(=O)OC(C)C` (stereo not given), the outcome was “inactive”.
For `Cc1cc(CCC(=O)OCCOCCOCCOC(=O)CCc2cc(C)c(O)c(C(C)(C)C)c2)cc(C(C)(C)C)c1O`, the outcome was “inactive”.
For `O=C(O)CCCCCCCCC(=O)O`, the outcome was “inactive”.
With `CCN(CC)C(=O)N(CC)CC` the outcome was “inactive”.
In the case of `NC(=S)NNC(N)=S`, the outcome is reported as “inactive”.
With `O=C(O)c1ccc(O)cc1` the outcome was “inactive”.
`Cc1ccc2c(c1)C(=O)OC2=O` was tested, and the outcome was “inactive”.
In the case of `c1ccc2[nH]cnc2c1`, the outcome is reported as “inactive”.
`CC(=O)O[C@@H]1CC2CCC1(C)C2(C)C` (stereo not given in full) was tested, and the outcome was “inactive”.
With `c1ccc2cc(Nc3ccc(Nc4ccc5ccccc5c4)cc3)ccc2c1` the outcome was “inactive”.
For `CCC(C)=O`, the outcome was “inactive”.
With `C=C(C)C(=O)OCCOCCOCCOCCOC(=O)C(=C)C` the outcome was “inactive”.
For `CS(=O)(=O)OCCCCOS(C)(=O)=O`, the outcome was “inactive”.
For `O=C(O)COCC(=O)O`, the outcome was “inactive”.
For `C[C@@H]1CCN(C(=O)[C@H](CCCN=C(N)N)NS(=O)(=O)c2cccc3c2NC[C@H](C)C3)[C@@H](C(=O)O)C1`, the outcome was “inactive”.
`CCCCN(CCCC)C(=O)N(CCCC)CCCC` was tested, and the outcome was “inactive”.
`CCOC(=O)c1ccc(N)cc1` was tested, and the outcome was “inactive”.
`CCCC1O[C@@H]2C[C@H]3[C@@H]4CCC5=CC(=O)C=C[C@]5(C)[C@H]4[C@@H](O)C[C@]3(C)[C@]2(C(=O)CO)O1` (stereo not given in full) was tested, and the outcome was “inactive”.
In the case of `C=C(C)CNCC`, the outcome is reported as “inactive”.
`Cc1ccc(-c2ccccc2)cc1` was tested, and the outcome was “inactive”.
For `CCCCCCCC(=O)OCCCCCC`, the outcome was “inactive”.
For `CCC(Cl)C(Cl)C(Cl)CC(Cl)C(Cl)C(C)Cl` (stereo not given), the outcome was “inactive”.
